Compound activity deposited in PubChem BioAssay by The Scripps Research Institute Molecular Screening Center.
A selection: hits, their analogues and other compounds. The true share with any hit is near 2.9%.
ADAM10 inh: human ADAM10 inhibitors, primary screen, biochemical, QFRET, HTS | recombinant ADAM10, EDANS/DABCYL FRET peptide cleavage, 3 h | Disintegrin and metalloproteinase domain-containing protein 10 (Homo sapiens), O14672 | inhibition, % at 7 µM | 0.62% of 370,000 active;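 active means inhibition above a per-campaign cutoff equal to the mean of compounds falling between control-based bounds plus 3 SD, cut at about 20% in these data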;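 further: 0% = DMSO wells while the 100% control is not disclosed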
PLCb3 inh: human PLC-beta3 inhibitors, primary screen, biochemical, fluorescence. 0.18% of 370,000 active. 1-phosphatidylinositol 4,5-bisphosphate phosphodiesterase beta-3 (Homo sapiens), Q01970. inhibition, % at 12.2 µM. Purified PLC-beta3, fluorogenic substrate; in the data active means inhibition above about 11%;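 further: 0% = median of compound wells on plate and 100% = full blocker control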
ADAM17 inh: ADAM17 inhibitors, primary screen, biochemical, QFRET; Disintegrin and metalloproteinase domain-containing protein 17 (Homo sapiens), P78536; recombinant ADAM17, EDANS/DABCYL FRET peptide cleavage; inhibition, % at 6.95 µM; 0.83% of 370,000 active;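 active means inhibition above the mean of compounds lying between control limits plus 3 SD, set per campaign, cut at about 8.5% in these data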;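 further: 0% = DMSO-only wells as the low control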
proKLK7 act: proKLK7 zymogen activators, primary screen, biochemical, fluorescence intensity; activation, % at 7 µM; purified proKLK7, EDANS-DABCYL substrate fluorescence; 100% is mature enzyme control, 0% vehicle; AID 652039, 2013; 0.9% of 370,000 active; Kallikrein-7 (Homo sapiens), P49862;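 active means activation above the mean of all tested compounds plus 3 SD, computed per campaign excluding outliers beyond control limits, cut at about 13% in these data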
PLCg1 inh: PLC-gamma1 enzyme inhibitors, primary screen, biochemical, fluorescence, purified enzyme; 1-phosphatidylinositol 4,5-bisphosphate phosphodiesterase gamma-1 (Homo sapiens), P19174; fluorogenic substrate; inhibition, % at 12.2 µM; 0.84% of 370,000 active; AID 720700, 2013; in the data active means inhibition above about 9.5%
Target sequence (P19174 whole entry, looked up): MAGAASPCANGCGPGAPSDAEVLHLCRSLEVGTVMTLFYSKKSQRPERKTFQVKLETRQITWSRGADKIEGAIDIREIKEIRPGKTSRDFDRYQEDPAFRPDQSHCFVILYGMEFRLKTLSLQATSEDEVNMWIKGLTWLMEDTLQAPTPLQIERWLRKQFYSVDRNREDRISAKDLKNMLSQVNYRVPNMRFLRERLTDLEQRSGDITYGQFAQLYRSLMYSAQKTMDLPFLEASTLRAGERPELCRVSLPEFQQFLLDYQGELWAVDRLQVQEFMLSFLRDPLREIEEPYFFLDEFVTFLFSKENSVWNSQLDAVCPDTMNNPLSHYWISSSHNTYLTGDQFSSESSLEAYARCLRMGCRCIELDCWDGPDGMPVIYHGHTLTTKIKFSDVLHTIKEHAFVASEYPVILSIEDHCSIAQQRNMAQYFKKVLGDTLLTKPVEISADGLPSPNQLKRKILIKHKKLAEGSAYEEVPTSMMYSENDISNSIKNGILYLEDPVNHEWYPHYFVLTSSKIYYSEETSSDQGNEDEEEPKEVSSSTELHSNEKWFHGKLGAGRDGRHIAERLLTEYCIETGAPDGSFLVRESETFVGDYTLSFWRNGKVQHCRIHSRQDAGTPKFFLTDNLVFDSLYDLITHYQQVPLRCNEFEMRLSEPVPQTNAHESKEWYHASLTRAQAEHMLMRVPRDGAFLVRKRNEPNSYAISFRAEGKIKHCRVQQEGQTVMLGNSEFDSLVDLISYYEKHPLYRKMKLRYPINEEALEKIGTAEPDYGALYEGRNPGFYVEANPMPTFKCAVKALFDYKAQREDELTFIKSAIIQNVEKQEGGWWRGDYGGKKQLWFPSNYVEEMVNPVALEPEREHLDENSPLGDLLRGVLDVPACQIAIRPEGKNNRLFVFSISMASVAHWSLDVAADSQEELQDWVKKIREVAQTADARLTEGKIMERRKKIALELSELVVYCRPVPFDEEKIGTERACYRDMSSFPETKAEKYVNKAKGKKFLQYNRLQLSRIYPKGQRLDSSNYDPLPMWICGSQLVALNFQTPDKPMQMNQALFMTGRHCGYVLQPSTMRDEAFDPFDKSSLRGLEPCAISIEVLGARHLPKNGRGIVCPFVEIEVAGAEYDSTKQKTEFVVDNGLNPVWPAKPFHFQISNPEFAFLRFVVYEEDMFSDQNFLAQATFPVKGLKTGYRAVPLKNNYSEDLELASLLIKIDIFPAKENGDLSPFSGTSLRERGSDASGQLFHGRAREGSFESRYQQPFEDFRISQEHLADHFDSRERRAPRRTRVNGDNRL
ADAM10 confirm: human ADAM10 inhibitors, confirmation, biochemical, QFRET, triplicate. shares compounds with ADAM10 inh. 1% of 2,100 active. inhibition, % at 6.95 µM. AID 743208, 2013. ADAM10 QFRET peptide cleavage, EDANS fluorescence;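 active means inhibition above about 20% chosen separately for each screening run, limit read from the data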;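 further: 0% = DMSO wells and 100% = marimastat wells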
ADAM17 counter: ADAM17 inhibitors, counter-screen for ADAM10 exosite inhibitor project, biochemical, QFRET, high throughput. shares compounds with ADAM10 inh. ADAM17 QFRET peptide cleavage, EDANS fluorescence. inhibition, % at 6.95 µM. 0.5% of 2,100 active. AID 743214, 2013;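 active means mean triplicate inhibition above the solvent-only control wells' mean plus 3 SD, cut at about 12% in these data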;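 further: 0% = DMSO wells and 100% = marimastat wells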
ADAM10 ctr: ADAM10 inhibitors, counter-screen for ADAM17 exosite inhibitor project, biochemical, FRET, human ADAM10; shares compounds with ADAM17 inh; recombinant ADAM10, EDANS/DABCYL FRET peptide cleavage, 3 h; inhibition, % at 6.95 µM; 47% of 2,900 active; AID 743256, 2014;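 active means mean inhibition over the triplicate runs exceeds the activity threshold set in the earlier primary screen, cut at about 20% in these data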;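 further: 0% = DMSO wells and 100% = marimastat wells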
ADAM17 confirm: ADAM17 inhibitors, hit retest, confirmation, biochemical, QFRET peptide cleavage; shares compounds with ADAM17 inh; recombinant ADAM17, EDANS/DABCYL QFRET peptide cleavage; inhibition, % at 6.95 µM; 65% of 2,900 active;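 active means mean inhibition across replicates above the hit cutoff set in the primary screen, cut at about 8.5% in these data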;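 further: 0% = DMSO wells and 100% = marimastat wells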
The depositor's hits bear a star; x = no result given.

SMILES | ADAM10 inh | PLCb3 inh | ADAM17 inh | proKLK7 act | PLCg1 inh | ADAM10 confirm | ADAM17 counter | ADAM10 ctr | ADAM17 confirm
O=C(C[n+]1cc(-c2ccc(Cl)cc2)n2c1CCC2)N1c2ccccc2Sc2ccccc21 | 4 | 3 | 3 | 0 | 5 | x | x | x | x
COc1ccc([C@@H]2[C@@H]3C(=O)N(C(C)(C)C)C(=O)[C@@H]3[C@]3(CC(C)C)C(=O)N(c4cccc(Br)c4)C(=O)N23)cc1 | 27* | 4 | 10* | 0 | 4 | 7 | 1 | 23* | 16*
Cc1ccc2nc(NC(=O)CN(C)S(=O)(=O)c3ccc(Br)s3)sc2c1 | 24* | -2 | 10* | 0 | 4 | 7 | 2 | 25* | 15*
CC(=O)C(N=Nc1ccccc1)(Sc1nnc(-c2ccccc2)n1-c1ccccc1)C(C)=O | 26* | 2 | 14* | -2 | -3 | 4 | 2 | 13 | 10*
CCOC(=O)n1c(=O)n(Cc2ccccc2Cl)c2ccccc21 | 3 | 0 | 0 | 1 | -4 | x | x | x | x
CC(=O)N1CCN(Cc2cc(=O)oc3ccc4ccccc4c23)CC1 | -35 | -2 | -3 | -1 | 1 | x | x | x | x
CCn1c(CNc2nc(-c3ccccc3)cs2)nnc1SCC(=O)NCc1ccccc1 | 20* | 0 | 11* | 1 | 3 | 2 | 0 | 10 | 13*
CCN(CC)C(=O)CSC(Nc1ccc(F)cc1)=C(C#N)C#N | 6 | -20 | 2 | 0 | -14 | x | x | x | x
c1cn2c(-c3ccoc3)cncc2n1 | -270 | -84 | -74 | -2 | -70 | x | x | x | x
CCC(C)[C@H](NC(=O)NCc1ccco1)C(=O)OC (stereo partly drawn) | 1 | -4 | -3 | 1 | -1 | x | x | x | x
Nc1nc(Nc2ccccc2)nc(NCc2ccccc2)c1[N+](=O)[O-] | 16 | -6 | 2 | 0 | 2 | x | x | x | x
CCOC(=O)C(Cc1nc(OCc2ccccc2)cc(OCc2ccccc2)n1)=NO | 28* | 4 | 8.8* | 0 | -1 | 9 | 3 | 24* | 12*
O=C(Oc1cccc(/C=N/Nc2nc(Nc3ccccc3)nc(N3CCOCC3)n2)c1)c1ccco1 | 22* | 4 | 8.8* | 0 | 3 | 8 | 3 | 41* | 23*
Cc1cc(C)c2c(c1)/C(=N/NS(=O)(=O)c1ccc(Br)cc1)CCC2 | 3 | 2 | 1 | 0 | 3 | x | x | x | x
O=C1NC(Cc2ccccc2)c2nc3ccccc3c(=O)n2-c2cc(Cl)ccc21 (stereo not drawn) | 25* | 6 | 17* | 1 | 9 | 4 | 1 | 23* | 12*
O=C(NCc1ccccc1)C1=C[C@H](c2ccc(Br)cc2)C[C@H](OCc2ccc(CO)cc2)O1 | 21* | -1 | 9.9* | 1 | -10 | 12 | 4 | 28* | 18*
CCN1C(=O)[C@H]2[C@@H](c3ccc(-c4ccc(OC)cc4)c(OC)c3)N3CCCC[C@@]3(C(=O)OC)[C@H]2C1=O | 11 | -10 | 6 | 0 | -4 | x | x | x | x
O=C(Nc1ccc(Oc2ccccc2)cc1)C1CCCN1S(=O)(=O)c1cccc2cccnc12 (stereo not drawn) | 15 | 1 | 7 | 1 | 0 | x | x | x | x
CCOc1ccc(NS(=O)(=O)c2cc(NC(=O)c3ccc(C)cc3)ccc2Cl)cc1 | 28* | 2 | 13* | 1 | 4 | 8 | 2 | 39* | 22*
O=C(COc1ccc(Cl)cc1Cl)N1CCCN(C(=O)COc2ccc(Cl)cc2Cl)CC1 | 25* | -1 | 9.8* | 0 | 2 | 4 | 1 | 20 | 9.2*
NC(=O)[C@@H]1CC2(CC(c3cccc(NC(=O)CC(c4ccccc4)c4ccccc4)c3)=NO2)CN1C(=O)c1ccc(Cl)cc1 (stereo partly drawn) | 23* | -1 | 11* | 1 | 2 | 14 | 4 | 45* | 21*
COc1cccc(-c2cnc3c(NC(C)=O)cc(-c4ccc(C(=O)NC5CC5)cc4)cn23)c1 | -32 | -98 | -10 | -1 | -78 | x | x | x | x
COc1cc(CN(C2CCCCC2C)S(=O)(=O)c2ccc(S(=O)(=O)NC3CC3)cc2)cc(OC)c1OC (stereo not drawn) | 11 | 1 | 3 | 0 | 2 | x | x | x | x
CC/C=C\[C@H](O)[C@H](O)C1=C(C)C(=O)[C@]2(O1)C(=O)N[C@@](OC)(C(=O)c1ccccc1)C2O (stereo partly drawn) | 63* | -16 | -7 | 0 | -12 | 7 | 3 | x | x
NC(=O)CC(NC(=O)c1ccc(Br)cc1)c1ccc(N2CCCCCC2)c([N+](=O)[O-])c1 (stereo not drawn) | 22* | 7 | 12* | -1 | 8 | 3 | 1 | 10 | 5
SMILES | ADAM10 inh | PLCb3 inh | ADAM17 inh | proKLK7 act | PLCg1 inh | ADAM10 confirm | ADAM17 counter | ADAM10 ctr | ADAM17 confirm
O=C(Nc1ccc(OC(F)F)cc1)Nc1cccc(C(F)(F)F)c1 | 25* | 1 | 10* | 0 | 3 | 2 | 0 | 31* | 16*
Cc1ccc(SCC2(O)CCN(S(=O)(=O)c3ccc(Cl)cc3)CC2)cc1 | 29* | 7 | 17* | 1 | 8 | 3 | 0 | 28* | 16*
OC(c1ccccc1)(c1nc(-c2ccccc2)cs1)C(F)(F)F (stereo not drawn) | 23* | 4 | 8.8* | 0 | 3 | 8 | 2 | 33* | 17*
COc1ccc(C(=O)c2[nH]c(N)c(C(=O)c3ccccc3)c2-c2ccc(OC)c(OC)c2)cc1 | -4 | -5 | -2 | x | -5 | x | x | x | x
COc1ccc(C(C)=O)cc1CC1(C)C(=O)Nc2ccc(-c3cccc(C(F)(F)F)c3)cc21 (stereo not drawn) | 27* | -3 | 9.8* | 0 | 2 | 9 | 3 | 24* | 14*
CC(=O)Nc1ccc(OCC(=O)c2cc(C)ccc2C)cc1 | 7 | 3 | 6 | 1 | 0 | x | x | x | x
